# High-throughput results from PubChem BioAssay.
# An excerpt weighted towards active compounds, which were near 3.7% of everything screened.
# TCR act: activators of T cell receptors; primary human leukocytes, anti-CD3, IL-2 HTRF, 48 h; Potency, µM (top dose mostly 9.22 µM), without a hit: top-dose activation of IL-2 secretion, actives largely listed as activators; 330,000 tested, under 10 active; also: % of control where 0% means no effect
#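 HTRF read-out of IL-2 secretion: europium cryptate donor excited at 320nm, d2 acceptor emission at 665nm. Cells were primary human leukocytes incubated 48 hr with compounds and a-CD3 beads, supplying TCR signal only.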
# VDR inhibitor: blocks the human vitamin D receptor; Potency, µM, without a hit: max response, negative = inhibition, hits mostly inhibitors; VDR-SRC2-3 peptide fluorescence polarization, 2 h; P11473; actives 0.93% (n = 400,000); also: potency is read from the fitted curve at half-maximal effect; % is scaled to controls: 0 for no effect and ±100 for the full control effect
#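 VDR–SRC2-3 interaction, FP format. Cmpds 23 nl via pintool, brief spin, 2 h ambient incubation.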
# WRN helicase inh-1: blocks human WRN helicase; Q14191; WRN helicase unwinding, fluorescent forked duplex, kinetic; Potency, µM (doses to about 114 µM), for the others: top-dose activity change, negative = inhibition, most hits filed as inhibitors; actives 0.46% (n = 360,000); AID 651768; also: potency is read from the fitted curve at half-maximal effect; % is scaled to controls: 0 for no effect and ±100 for the full control effect; nearly all actives have a fitted effect of over 55% in size
#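 Kinetic fluorescence helicase assay: unwinding of a quenched forked DNA duplex (100 nM final) with 2 mM ATP final raises red fluorescence (525/598 nm). Compounds sat 15 min at room temperature with 20 nM WRN beforehand.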
# PLK1 PBD inh: inhibitors of human PLK1 polo-box domain binding; P53350; Plk1 PBD binding of FITC phosphopeptide, fluorescence polarization; Potency, µM, for inactives: max response, negative = inhibition, hits mostly inhibitors; actives 2.8% (n = 360,000); AID 720504; also: potency is read from the fitted curve at half-maximal effect; series mostly up to about 57 µM; % is scaled to controls: 0 for no effect and ±100 for the full control effect; nearly all actives have a fitted effect of over 65% in size
# PI5P4K alpha inh: blocks human PI5P4K alpha kinase activity. max response, %. PI5P4Kalpha enzyme, ADP-Glo luminescence, 60 min; stronger effect = lower value. AID 652105. actives 1.2% (n = 330,000); active = max response of -50% or lower; inconclusive = between -30% and -50%; inactive = -30% or higher; also: value at the top dose of about 77 µM; % is scaled to controls: 0 for no effect and ±100 for the full control effect
#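 Controls without substrate or without enzyme flank wells where PI5P4Kalpha converts substrate using 5 microM ATP (final). Incubation lasts 60 minutes at room temperature; ADP formed is read by ADP-Glo luminescence.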
# FEN1 inhibitor: blocks human flap endonuclease 1 | Recombinant FEN1 flap cleavage, fluorescence, 15 min | Potency, µM (doses to about 114 µM), without a hit: at the top dose activity change, negative = inhibition, most hits filed as inhibitors | actives 0.35% (n = 390,000) | AID 588795; also: potency is read from the fitted curve at half-maximal effect; % is scaled to controls: 0 for no effect and ±100 for the full control effect; nearly all actives have a fitted effect of over 65% in size
#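 FEN1 at 10 nM, compound pretreatment for 15 min (room temperature), 50 nM final substrate to initiate; endpoint reads at 0 and 15 min; DMSO-only plates used as vehicle background.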
# WRN helicase inh-2: confirmation of human WRN helicase inhibitors | shares compounds with WRN helicase inh-1 | WRN helicase DNA unwinding, fluorescence kinetic | Potency, µM (highest dose often 57.1 µM), without a hit: top-dose activity, negative = inhibition, actives largely listed as inhibitors | actives 63% (n = 610) | AID 720497; also: potency is read from the fitted curve at half-maximal effect; nearly all actives have a fitted effect of over 65% in size
# TO displacement: DNA binding via thiazole orange displacement. actives 10% (n = 610). Potency, µM (titrated, usually from 57.1 µM), inactives show top-dose activity change, negative = inhibition, most hits filed as inhibitors. thiazole orange DNA binding displacement, fluorescence. shares compounds with WRN helicase inh-1;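 also: drop in dye fluorescence marks compound binding to DNA; potency is read from the fitted curve at half-maximal effect; % is scaled to controls: 0 for no effect and ±100 for the full control effect; nearly all actives have a fitted effect of over 60% in size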
# BLM counter: BLM helicase inhibition, WRN selectivity check; actives 60% (n = 610); shares compounds with WRN helicase inh-1; AID 720503; Potency, µM (series often up to 57.1 µM), without a hit: at the top dose activity change, negative = inhibition, actives largely listed as inhibitors; Recombinant BLM helicase DNA unwinding, red fluorescence; also: potency is read from the fitted curve at half-maximal effect; nearly all actives have a fitted effect of over 60% in size
# Numbers without * were called inactive; ? = inconclusive; / = no result shown; [ ] = remark or other dose. Unless noted, calls follow the shape of the dose curve; as a rule, active = well fitted curve in the direction sought with a large enough effect; inconclusive = small, poorly fitted or top-dose-only effect, or another doubt; inactive = no such curve, though single readings can be large; an effect the other way counts as inactive or inconclusive.
SMILES,TCR act,VDR inhibitor,WRN helicase inh-1,PLK1 PBD inh,PI5P4K alpha inh,FEN1 inhibitor,WRN helicase inh-2,TO displacement,BLM counter
COc1cc(/C=N/NC(=O)c2cc(O)cc(O)c2)ccc1OC(=O)c1ccccc1,-1.6%,-8.5%,28.2µM*,?,-91.7*,50.1µM*,19.2µM*,?,7.64µM*
CC1CCN(c2nc3ccc(C(=O)NCc4ccccc4Cl)cc3s2)CC1,/,7.9%,/,/,/,4.8%,/,/,/
O=C(/C=C/c1cccc2ccccc12)c1ccncc1,3.1%[46.1 µM],14.1µM*,?,?,4.0,-11.1%,-16.5%,-10.9%,-13.9%
O=C1Nc2ccccc2/C1=N\N=C\c1ccc(O)c(O)c1,1.6%,28.7%,31.6µM*,-16.3%,-56.4*,12.6µM*,6.81µM*,?,6.81µM*
C(=Nc1cnc2ccccc2c1)c1ccncc1,/,/,/,/,/,-6.9%,/,/,/
Cc1cc(C)c(S(=O)(=O)/N=C2\C=C(Nc3ccc(C(=O)O)cc3)C(=O)c3ccccc32)c(C)c1,-1.6%,?,89.1µM*,?,-79.4*,?,21.5µM*,?,15.2µM*
CCOC(=O)C1=C(C)N=c2sc(=Cc3cc(Cl)c(OCC(=O)O)c(Cl)c3)c(=O)n2C1c1cccc(OC)c1 (stereo unspecified),/,/,79.4µM*,26.7µM*,-74.0*,/,30.4µM*,20.5%,?
CCCCn1c(/C=C/c2ccco2)nc2ccccc21,0.9%[46.1 µM],-18.3%,-33.6%,-1.8%,-24.8,-0.8%,/,/,/
Cc1cccc2sc(NC(=O)C3CCN(S(=O)(=O)c4cc([N+](=O)[O-])ccc4Cl)CC3)nc12,0.8%[46.1 µM],-11.3%,?,?,?,-16.4%,?,?,7.64µM*
CC(=O)NC(Cc1ccc([N+](=O)[O-])cc1)C(=O)NCC(N)C(=O)c1ccccc1 (stereo unspecified),/,/,/,/,/,-1.8%,/,/,/
Cc1ccc2nc(CCl)[n+]([O-])c(-c3ccccc3)c2c1,3.8%,?,79.4µM*,3.36µM*,?,4.6%,-1.2%,-1.8%,-10.7%
NC(=O)C[C@H](NC(=O)Cc1ccc(O)cc1O)C(=O)O,/,-6.0%,/,/,/,/,/,/,/
O=C(Nc1nc(-c2ccccc2)cs1)Nc1ccc(F)cc1F,-4.0%,-5.7%,-0.3%,?,3.6,-0.8%,/,/,/
Cc1ccc(S(=O)(=O)c2nc(C(C)(C)C)oc2N2CCOCC2)cc1,-0.7%,?,-10.7%,?,/,-0.6%,/,/,/
Cc1ccc(NC(=O)CCC(=O)c2ccc(F)cc2)cc1Cl,-3.4%,4.8%,-5.4%,-6.1%,-2.9,-5.2%,/,/,/
Cc1ccc(C(=O)c2oc3ccccc3c2NC(=O)Cc2coc3c(C)c(C)ccc23)cc1,/,3.6%,/,/,/,-5.3%,/,/,/
O=C1c2cc(O)c(O)cc2OC(c2ccc(O)c(O)c2)C1O (stereo unspecified),8.9%,8.0%,?,-2.3%,?,31.6µM*,13.6µM*,-14.3%,?
CCc1ccc(-n2c(=O)c3c4c(sc3n(CC(=O)c3ccc(F)cc3)c2=O)CCC4)cc1,/,-10.3%,/,/,/,-12.1%,/,/,/
O=C1Nc2ccc3sc4ccccc4c3c2C1=O,11.6%,-2.9%,?,-5.9%,2.5,?,?,24.1µM*,7.64µM*
CC(=O)NC1C(=O)N(CCN2CCOCC2)c2ccc(Cl)cc21 (stereo unspecified),2.5%,?,22.4µM*,-13.3%,0.8,?,-9.9%,-12.0%,-30.0%
O=C(CSC1=Nc2ccccc2N=C(c2ccc(F)cc2)C1)Nc1ccc(Cl)cc1,/,5.0%,/,/,/,11.6%,/,/,/
O=C1c2cccc(NCCNCCO)c2C(=O)c2cccc(NCCNCCO)c21,7.7%,?,7.08µM*,-9.2%,-17.5,3.98µM*,6.07µM*,1.21µM*,7.64µM*
CCOC(=O)C1=C(C)N=c2sc(=Cc3ccc(OCC(=O)O)cc3)c(=O)n2C1c1ccc(Cl)cc1 (stereo unspecified),/,/,?,-14.3%,?,/,7.64µM*,357.0%,3.41µM*
CC(=O)c1cc(Cl)ccc1OC(=O)c1ccco1,1.8%,-11.7%,-11.3%,-10.1%,/,7.5%,/,/,/
CCN(Cc1ccccc1)C(=O)Cn1c(=O)n(-c2ccc(Cl)cc2)c(=O)c2c(C)c(C)sc21,/,1.4%,/,/,/,11.8%,/,/,/
SMILES,TCR act,VDR inhibitor,WRN helicase inh-1,PLK1 PBD inh,PI5P4K alpha inh,FEN1 inhibitor,WRN helicase inh-2,TO displacement,BLM counter
O=C(O)Cn1cc(/C=C/[N+](=O)[O-])c2ccccc21,-7.9%,?,-5.1%[11.6 µM],-28.6%,-9.1,4.3%,/,/,/
O=C(Cn1c(=O)nc(-c2ccccc2)c2ccccc21)N1CCN(c2ccc(F)cc2)CC1,/,20.2%,/,/,/,0.6%,/,/,/
Oc1ccc(/C=N/N=C/c2ccc(O)c(O)c2)cc1O,7.1%,-7.0%,0.752µM*,-15.6%,-7.6,?,0.607µM*,-15.7%,1.08µM*
Cc1cccc(OCC(=O)Nc2cc(C)c(O)c(-c3nc4ccccc4o3)c2)c1,/,/,/,/,/,-6.9%,/,/,/
COc1ccc(-c2csc(NC(=S)NC(=O)c3cccs3)n2)cc1OC,-15.7%,-4.5%,?,-27.5%,-67.3*,-35.0%,?,?,?
CCOC(=O)c1ccccc1NC(=O)c1c(C)oc2ncnc(N3CCOCC3)c12,/,7.0%,/,/,/,3.9%,/,/,/
Cc1nc2c(cc1C(=O)N/N=C/c1ccc(O)c(O)c1)c(=O)n(C)c(=O)n2C,-21.1%[46.1 µM],-15.5%,?,-6.9%,-24.4,-6.9%,?,-4.4%,?
COc1cccc(/C=C2/CCC(CN(C)C)C2=O)c1 (stereo unspecified),-1.7%,39.8µM*,12.6µM*,3.36µM*,-15.2,1.2%,-25.6%,-13.8%,?
CC(=O)OCCCNc1cc(Sc2ccc(C)cc2)c2nonc2c1[N+](=O)[O-],-5.9%[46.1 µM],?,39.8µM*,?,-2.7,-119.6%,-20.6%,-8.6%,-14.9%
CC(=O)c1cccc(NC(=O)COc2ccccc2C(=O)Nc2ccccc2)c1,/,/,/,/,/,-34.3%,/,/,/
Cc1ccnc2c(Cl)cccc12,/,/,/,/,/,-5.9%,/,/,/
